According to the supplement of paper PMC13380429:

Test system: Vero E6 infected with SARS-CoV-2
Assay: inhibition of SARS-CoV-2 cytopathic effect; higher = more antiviral protection, active = above 15
Details: 48 h

Measured: inhibition of SARS-CoV-2 cytopathic effect

O=C1c2c(O)cccc2Cc2cccc(O)c21 [anthralin]
inactive: 1 nM -1.32% | 8.33 nM -2.05% | 100 nM 0.93% | 833.33 nM -2.71% | 10000 nM -1.19%

COc1cc(-n2cnc3cc(-c4ccc(Cl)cc4)sc3c2=O)ccc1OCCN1CCCC1
active: 10000 nM 49.9%
inactive: 1 nM -1.24% | 8.33 nM 0.96% | 100 nM 0.81% | 833.33 nM -2.38%

COc1cc2ncnc(Nc3cccc(Cl)c3)c2cc1OC [tyrphostin-AG-1478]
inactive: 1 nM -0.71% | 8.33 nM -1% | 100 nM -7.3% | 833.33 nM -11.1%
active: 10000 nM 17.9%

CN1C(=O)C[C@@H](C(=O)N[C@@H](Cc2c[nH]cn2)C(=O)N2CCC[C@H]2C(N)=O)NC1=O [taltirelin]
inactive: 1 nM 1.73% | 8.33 nM 3.69% | 100 nM 3% | 833.33 nM 3.21% | 10000 nM 4.65%

CSc1ccc(C(=O)N[C@@H]2CCCC[C@@H]2NC(=O)CNC(=O)c2cc(C(F)(F)F)ccc2NC(=O)NC(C)C)cc1
inactive: 1 nM 4.3% | 8.33 nM -0.79% | 100 nM 0.52% | 833.33 nM 0.24% | 10000 nM 0.79%

CC(C)C[C@@H](C(=O)N[C@H](C(=O)OC1CCCC1)c1ccccc1)[C@H](O)C(=O)NO [tosedostat]
inactive: 1 nM 3.34% | 8.33 nM 6.05% | 100 nM -1.49% | 833.33 nM 3.93% | 10000 nM 4.94%

C=C[C@](C)(O)CC[C@@H]1[C@@]2(C)CCCC(C)(C)[C@@H]2CC[C@@]1(C)O [sclareol]
inactive: 1 nM 0.36% | 8.33 nM -0.46% | 100 nM -0.66% | 833.33 nM -1.37% | 10000 nM -4.46%

c1ccc2c(Oc3nc(Nc4ccc(N5CCOCC5)cc4)c4ncn(C5CCCCC5)c4n3)cccc2c1 [purmorphamine]
inactive: 1 nM 0.27% | 8.33 nM 1.18% | 100 nM 0.24% | 833.33 nM 2.43% | 10000 nM -5.44%

CCc1oc2ccccc2c1C(=O)c1cc(Br)c(O)c(Br)c1 [benzbromarone]
inactive: 1 nM -1.45% | 8.33 nM 0.69% | 100 nM -2.5% | 833.33 nM -0.89% | 10000 nM 0.48%

C=CCN1CC[C@]23c4c5ccc(O)c4O[C@H]2C(=O)CC[C@@]3(O)[C@H]1C5
inactive: 1 nM -1.98% | 8.33 nM 1.85% | 100 nM 1.15% | 833.33 nM 3.34% | 10000 nM 0.28%

Cc1ccc2c(c1)c1c(n2CCc2ccc(C)nc2)CCN(C)C1 [latrepirdine]
inactive: 1 nM 1.25% | 8.33 nM -0.5% | 100 nM -0.92% | 833.33 nM 0.73% | 10000 nM 0.87%

COc1ccc(Br)cc1S(=O)(=O)NC(=O)/C=C/c1ccccc1Cc1ccc2ccccc2c1
inactive: 1 nM 1.22% | 8.33 nM 1.19% | 100 nM 1.93% | 833.33 nM 3.35% | 10000 nM -0.51%

CN(c1ccccc1CNc1nc(Nc2ccc3c(c2)CC(=O)N3)ncc1C(F)(F)F)S(C)(=O)=O
inactive: 1 nM -0.17% | 8.33 nM -0.35% | 100 nM -2.19% | 833.33 nM -5.19% | 10000 nM -15.4%

CCN1CCN(c2ccc(C(C)(C)NC(=O)c3cc4[nH]c5ccccc5c(=O)c4cc3F)cn2)CC1
active: 10000 nM 26.8%
inactive: 1 nM 0.53% | 8.33 nM -0.52% | 100 nM 3.59% | 833.33 nM 2.28%

CC(=O)Nc1cccc(-n2c(=O)n(C3CC3)c(=O)c3c(Nc4ccc(I)cc4F)n(C)c(=O)c(C)c32)c1 [trametinib]
inactive: 1 nM -1.42% | 8.33 nM -7.51% | 100 nM -14.6% | 833.33 nM -16.9% | 10000 nM -17.4%

CN(C)CCOC1=Cc2ccccc2Sc2ccc(Cl)cc21 [zotepine]
inactive: 1 nM 3.4% | 8.33 nM 2.96% | 100 nM 4.34% | 833.33 nM 0.16% | 10000 nM -3.52%

CCCc1nc2c(C)cc(-c3nc4ccccc4n3C)cc2n1Cc1ccc(-c2ccccc2C(=O)O)cc1 [telmisartan]
inactive: 1 nM -1.56% | 8.33 nM -2.17% | 100 nM -4.81% | 833.33 nM 2.3% | 10000 nM 1.33%

C[C@H](C[C@H](N)C(=O)O)C(=O)O
inactive: 1 nM -1.19% | 8.33 nM -0.93% | 100 nM -1.73% | 833.33 nM -0.6% | 10000 nM -0.35%

Oc1ccc(Nc2nc(-c3ccc(Cl)cc3)cs2)cc1
inactive: 1 nM 0.33% | 8.33 nM 0.67% | 100 nM 2.65% | 833.33 nM 1.03% | 10000 nM 3.81%

Cn1cnc2c(F)c(Nc3ccc(Br)cc3F)c(C(=O)NOCCO)cc21 [binimetinib]
inactive: 1 nM 3.85% | 8.33 nM -3.38% | 100 nM -9.91% | 833.33 nM -10.1% | 10000 nM -12%

Nc1nc(=O)n([C@H]2C[C@H](O)[C@@H](CO)O2)cc1F [fdcyd]
inactive: 1 nM 0.4% | 8.33 nM 0.55% | 100 nM -0.04% | 833.33 nM 8.53% | 10000 nM -2.15%

Cc1cc(C)c(N(Cc2ccccc2)S(=O)(=O)c2ccc(OCCNC(=O)c3cc4ccccc4o3)cc2)c(C(=O)NO)c1
inactive: 1 nM -0.99% | 8.33 nM 0.92% | 100 nM -1.74% | 833.33 nM -1.22% | 10000 nM -6.93%

CCCCOCCOc1nc(-c2ccc(C(=O)O)c(F)c2)sc1C
inactive: 1 nM -0.86% | 8.33 nM -0.63% | 100 nM -1.87% | 833.33 nM -1.76% | 10000 nM 2.1%

COc1cccc(OC)c1OCCNC[C@H]1COc2ccccc2O1
inactive: 1 nM -0.3% | 8.33 nM 0.6% | 100 nM 0.45% | 833.33 nM 0% | 10000 nM 0.85%

C[C@@]1(CO)[C@H](O)CC[C@@]2(C)[C@H]1CC[C@H]1C[C@@H]3C[C@@]12CC[C@]3(O)CO [aphidicolin]
inactive: 1 nM -5.87% | 8.33 nM -3.68% | 100 nM -2.81% | 833.33 nM -0.76% | 10000 nM -2.66%

OC[C@@H](O)[C@@H](O)[C@H](O)[C@@H](O)CO [sorbitol]
inactive: 1 nM 0.49% | 8.33 nM -0.64% | 100 nM -0.23% | 833.33 nM 1.86% | 10000 nM 1.46%

O=C1NC(=O)c2cc(Nc3ccccc3)c(Nc3ccccc3)cc21
inactive: 1 nM -1.24% | 8.33 nM 1.7% | 100 nM -0.24% | 833.33 nM 0.41% | 10000 nM 1.85%

COc1cccc2cc(-c3nc([C@H]4CC[C@H](C(=O)O)CC4)n4ncnc(N)c34)[nH]c12
inactive: 1 nM 0.22% | 8.33 nM 2.25% | 100 nM 4.58% | 833.33 nM -0.9% | 10000 nM -2.61%

COC(=O)/C=C/c1cccc(N(Cc2ccc(-c3ccc(N(C)C)cc3)cc2)C(=O)C2CCCCC2)c1 [fexaramine]
inactive: 1 nM -0.19% | 8.33 nM 0.37% | 100 nM -0.24% | 833.33 nM 2.29% | 10000 nM 1.78%

CN(C)Cc1ccc(-c2nc3cccc4c3n2CCNC4=O)cc1
inactive: 1 nM 0.51% | 8.33 nM 4.23% | 100 nM 3.95% | 833.33 nM 1.65% | 10000 nM 6.38%

CCCCCOC(=O)Nc1nc(=O)n([C@@H]2O[C@H](C)[C@@H](O)[C@H]2O)cc1F [capecitabine]
inactive: 1 nM -2.56% | 8.33 nM 0.42% | 100 nM -1.36% | 833.33 nM -0.59% | 10000 nM -1.14%

Cn1cc(-c2cnn3c(N)c(Br)c([C@@H]4CCCNC4)nc23)cn1
inactive: 1 nM 0.61% | 8.33 nM 0.92% | 100 nM 2.32% | 833.33 nM 2.1% | 10000 nM 0.48%

Cc1c(C)c2c(c(C)c1O)CCC(C)(C(=O)O)O2 (stereo not given) [trolox]
inactive: 1 nM 4.59% | 8.33 nM 3.64% | 100 nM 1.16% | 833.33 nM 6.02% | 10000 nM 2.14%

COc1ccccc1OCC(O)COC(N)=O (stereo not given) [methocarbamol]
inactive: 1 nM -1.87% | 8.33 nM -0.67% | 100 nM -0.79% | 833.33 nM 2.32% | 10000 nM 1.06%

NC(N)=Nc1nc(CSCC/C(N)=N/S(N)(=O)=O)cs1 [famotidine]
inactive: 1 nM -4.18% | 8.33 nM -3.04% | 100 nM 2.88% | 833.33 nM 4.59% | 10000 nM -0.5%

O=C(O)CSCC(=O)NC1CCSC1=O (stereo not given) [erdosteine]
inactive: 1 nM 1.03% | 8.33 nM 2.17% | 100 nM 1.67% | 833.33 nM -2.61% | 10000 nM 1.6%

CN(C)[C@@H]1C(O)=C(C(N)=O)C(=O)[C@@]2(O)C(O)=C3C(=O)c4c(O)cccc4[C@@](C)(O)[C@H]3C[C@@H]12 [tetracycline]
inactive: 1 nM 1.65% | 8.33 nM 1.27% | 100 nM -0.37% | 833.33 nM -0.82% | 10000 nM 1.35%

O=[N+]([O-])c1ncc[nH]1 [azomycin-(2-nitroimidazole)]
inactive: 1 nM 1.8% | 8.33 nM 1.77% | 100 nM 0.86% | 833.33 nM 2.21% | 10000 nM -0.1%

CN(c1nccc(=O)[nH]1)C1CCN(c2nc3ccccc3n2Cc2ccc(F)cc2)CC1 [mizolastine]
inactive: 1 nM -1.24% | 8.33 nM -0.74% | 100 nM 0.47% | 833.33 nM 0.93% | 10000 nM -1.33%

Oc1noc2c1CCNC2 [gaboxadol]
inactive: 1 nM -0.68% | 8.33 nM 2.6% | 100 nM 1.13% | 833.33 nM 0.58% | 10000 nM -2.2%
